Data as given in PubChem BioAssay AID1159580 (chemical genetic matrix, 2015).
Out of some 5,500 compounds screened, about 2,000 (36%) were called active. Roughly 18% stayed inconclusive and do not appear here. Rule as the data show it: active = normalized growth mostly below about 0.91 (no sharp cut-off); inconclusive = no clear call, values can overlap the other calls; inactive = mostly above about 0.92. This is one part of the list.

Experiment: chemical genetic growth profiling, strain panel (AID 1159580);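 also: tested at 20 µM; growth read once vehicle control cultures reached saturation at 30 °C; 1 = growth at the plate median or of vehicle wells; lower values mean less growth of the strain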
Conditions: growth OD

Measured: normalized growth

O=C1C=CC2=C3c4cc(O)c(O)cc4CC3(O)COC2=C1O (centres undefined)
inactive: S. cerevisiae deletion strains, locus YJR043C, strain POL32, hits give low values 0.868 | S. cerevisiae deletion strains, locus YJR066W, strain TOR1, hits give low values 0.953 | S. cerevisiae deletion strains, locus YJR075W, strain HOC1, hits give low values 0.981 | S. cerevisiae deletion strains, locus YKL068W, hits give low values 1.02 | S. cerevisiae deletion strains, locus YKL085W, strain MDH1 (second series), hits give low values 1.02 | S. cerevisiae deletion strains, locus YKL085W, strain MDH1, hits give low values 1.02 | S. cerevisiae deletion strains, locus YKL160W, strain elf1, hits give low values 1.01 | S. cerevisiae deletion strains, locus YKR001C, strain vps1, hits give low values 1.06 | S. cerevisiae deletion strains, locus YKR026C, strain gcn3, hits give low values 1.05 | S. cerevisiae deletion strains, locus YKR091W, strain srl3, hits give low values 1.04 | S. cerevisiae deletion strains, locus YLL001W, strain dnm1, hits give low values 1 | S. cerevisiae deletion strains, locus YLL026W, hits give low values 1.02 | S. cerevisiae deletion strains, locus YLL041C, strain sdh2, hits give low values 1.02 | S. cerevisiae deletion strains, locus YLR027C, strain aat2, hits give low values 1.01 | S. cerevisiae deletion strains, locus YLR039C, strain RIC1, hits give low values 0.848 | S. cerevisiae deletion strains, locus YLR058C, strain SHM2, hits give low values 0.92 | S. cerevisiae deletion strains, locus YLR102C, strain apc9, hits give low values 1.03 | S. cerevisiae deletion strains, locus YLR113W, strain HOG1, hits give low values 1.06 | S. cerevisiae deletion strains, locus YLR221C, strain rsa3, hits give low values 0.992 | S. cerevisiae deletion strains, locus YLR258W, strain gsy2, hits give low values 0.996 | S. cerevisiae deletion strains, locus YLR262C, strain YPT6 (second series), hits give low values 0.875 | S. cerevisiae deletion strains, locus YLR262C, strain YPT6, hits give low values 0.931 | S. cerevisiae deletion strains, locus YLR268W, strain sec22, hits give low values 1.01 | S. cerevisiae deletion strains, locus YLR320W, strain mms22, hits give low values 1.04 | S. cerevisiae deletion strains, locus YLR330W, strain CHS5, hits give low values 1.01 | S. cerevisiae deletion strains, locus YLR342W, strain FKS1 (second series), hits give low values 0.86 | S. cerevisiae deletion strains, locus YLR342W, strain FKS1, hits give low values 0.994 | S. cerevisiae deletion strains, locus YLR357W, strain rsc2, hits give low values 0.88 | S. cerevisiae deletion strains, locus YLR370C, strain arc18, hits give low values 0.977 | S. cerevisiae deletion strains, locus YLR371W, strain rom2, hits give low values 0.96 | S. cerevisiae deletion strains, locus YLR384C, strain iki3, hits give low values 1.02 | S. cerevisiae deletion strains, locus YLR418C, strain cdc73, hits give low values 0.954 | S. cerevisiae deletion strains, locus YML016C, strain PPZ1, hits give low values 0.938 | S. cerevisiae deletion strains, locus YML032C, strain rad52, hits give low values 1.05 | S. cerevisiae deletion strains, locus YML120C, strain ndi1, hits give low values 1.02 | S. cerevisiae deletion strains, locus YML124C, strain tub3, hits give low values 1.03 | S. cerevisiae deletion strains, locus YMR078C, strain ctf18, hits give low values 1.05 | S. cerevisiae deletion strains, locus YMR125W, strain sto1, hits give low values 1.11 | S. cerevisiae deletion strains, locus YMR129W, hits give low values 1.03 | S. cerevisiae deletion strains, locus YMR205C, strain PFK2, hits give low values 1.05 | S. cerevisiae deletion strains, locus YMR223W, strain ubp8, hits give low values 1.01 | S. cerevisiae deletion strains, locus YMR263W, strain SAP30, hits give low values 0.965 | S. cerevisiae deletion strains, locus YMR307W, strain GAS1, hits give low values 0.815 | S. cerevisiae deletion strains, locus YNL067W, strain RPL9B, hits give low values 0.956 | S. cerevisiae deletion strains, locus YNL071W, strain lat1, hits give low values 1.04 | S. cerevisiae deletion strains, locus YNL183C, strain NPR1, hits give low values 0.983 | S. cerevisiae deletion strains, locus YNL233W, strain BNI4, hits give low values 0.97 | S. cerevisiae deletion strains, locus YNL248C, strain rpa49, hits give low values 1.03 | S. cerevisiae deletion strains, locus YNL250W, strain rad50, hits give low values 1 | S. cerevisiae deletion strains, locus YNL271C, strain bni1, hits give low values 1.01 | S. cerevisiae deletion strains, locus YNL298W, strain CLA4, hits give low values 1.01 | S. cerevisiae deletion strains, locus YNL307C, strain MCK1, hits give low values 1.02 | S. cerevisiae deletion strains, locus YNL322C, strain KRE1 (second series), hits give low values 1.05 | S. cerevisiae deletion strains, locus YNR049C, strain mso1, hits give low values 1.05 | S. cerevisiae deletion strains, locus YNR052C, strain pop2, hits give low values 1.01 | S. cerevisiae deletion strains, locus YOL012C, strain htz1 0.462 | S. cerevisiae deletion strains, locus YOL147C, strain pex11, hits give low values 1.03 | S. cerevisiae deletion strains, locus YOR001W, strain rrp6, hits give low values 1.01 | S. cerevisiae deletion strains, locus YOR061W, strain CKA2, hits give low values 0.977 | S. cerevisiae deletion strains, locus YOR069W, strain VPS5, hits give low values 0.992 | S. cerevisiae deletion strains, locus YOR070C, strain gyp1, hits give low values 0.969 | S. cerevisiae deletion strains, locus YOR080W, strain dia2, hits give low values 1.04 | S. cerevisiae deletion strains, locus YOR083W, strain WHI5, hits give low values 0.965 | S. cerevisiae deletion strains, locus YOR136W, strain idh2, hits give low values 1.05 | S. cerevisiae deletion strains, locus YOR144C, strain elg1, hits give low values 1.03 | S. cerevisiae deletion strains, locus YOR184W, strain ser1, hits give low values 1.04 | S. cerevisiae deletion strains, locus YOR231W, strain MKK1, hits give low values 1.02 | S. cerevisiae deletion strains, locus YOR265W, strain rbl2, hits give low values 1.02 | S. cerevisiae deletion strains, locus YOR270C, strain vph1, hits give low values 0.956 | S. cerevisiae deletion strains, locus YOR290C, strain snf2, hits give low values 0.985 | S. cerevisiae deletion strains, locus YOR316C, strain cot1, hits give low values 1.04 | S. cerevisiae deletion strains, locus YPL078C, strain atp4, hits give low values 1.01 | S. cerevisiae deletion strains, locus YPL106C, strain sse1, hits give low values 0.99 | S. cerevisiae deletion strains, locus YPL240C, strain hsp82, hits give low values 1.03 | S. cerevisiae deletion strains, locus YPL241C, strain CIN2, hits give low values 0.994 | S. cerevisiae deletion strains, locus YPL256C, strain CLN2, hits give low values 1.05 | S. cerevisiae deletion strains, locus YPR119W, strain clb2, hits give low values 1.02 | S. cerevisiae deletion strains, locus YPR141C, strain kar3, hits give low values 1.01 | S. cerevisiae deletion strains, locus YPR163C, strain tif3, hits give low values 1.02 | S. cerevisiae deletion strains, locus YPR167C, strain met16, hits give low values 1.04 | S. cerevisiae deletion strains, strain wtn01, hits give low values 1.03
active: S. cerevisiae deletion strains, locus YKL009W, strain mrt4, hits give low values 1.16 [resistant] | S. cerevisiae deletion strains, locus YKL190W, strain CNB1, hits give low values 0.908 | S. cerevisiae deletion strains, locus YMR058W, strain fet3, hits give low values 0.611 | S. cerevisiae deletion strains, locus YNL128W, strain TEP1, hits give low values 0.845 | S. cerevisiae deletion strains, locus YNL209W, strain ssb2, hits give low values 0.831 | S. cerevisiae deletion strains, locus YOR106W, strain vam3, hits give low values 0.811 | S. cerevisiae deletion strains, locus YPL051W, strain arl3, hits give low values 0.884 | S. cerevisiae strains, strain wild type, hits give low values 0.814
